The nature of assay [1]: optical density shifts of acrAB sulA E. coli – strain DRC41, OD650, 48 h, E. coli filamentation inducer project, primary screen (AID 1152).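 Further: E. coli MC1000 strain DRC41 lacking acrAB efflux pump and sulA.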 The following applies: higher = more signal, called active from +8 up or from −8 down.
Assay [2] is described as follows: probe aLefty1 binding on compound microarray – biochemical, small-molecule microarray, 635/667 nm fluorescence, primary screen (AID 1153).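 Further: score merges spot fluorescence with signal-to-noise ratio from the scanned slide images.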 The following applies: higher = more signal.
A short description of assay [3]: plasmodial surface anion channel blockers, osmotic lysis – cell-based, P. falciparum Indochina, OD700, 1 h, primary screen (AID 1154). The following applies: P. falciparum Indochina infected RBC osmotic lysis, higher = more signal, called active from +8 up or from −8 down.
The nature of assay [4]: plasmodial surface anion channel blockers, osmotic lysis – cell-based, P. falciparum Indochina, OD700, 2 h, primary screen (AID 1155).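 Further: lysis reports solute entry through the parasite surface anion channel PSAC.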 To be noted: P. falciparum Indochina infected erythrocytes, higher = more signal, called active from +8 up or from −8 down.
A short description of assay [5]: changes in parasitized red cell lysis, either direction – P. falciparum Indochina, OD700, 3 h, PSAC antagonist project, primary screen (AID 1156). The following applies: P. falciparum-infected erythrocytes, osmotic lysis, higher = more signal, called active from +8 up or from −8 down.
A short description of assay [6]: plasmodial surface anion channel blockers, osmotic lysis – cell-based, P. falciparum Indochina, OD700, 18 h, primary screen (AID 1157). The following applies: P. falciparum Indochina infected erythrocytes, osmotic lysis OD700, 18 h; higher = more signal, called active from +8 up or from −8 down.
The nature of assay [7]: S6 kinase pathway phospho-S6 level changes – cell-based, A549, cytoblot, luminescence, serum-stimulated, primary screen (AID 1158).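 Further: serum-stimulated A549 lung adenocarcinoma cells; signal is phosphorylated S6 detected by cytoblot immunostaining with HRP secondary.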 The following applies: 5 h, higher = more signal.
The target in assay [8] is NADPH oxidase 2 (Homo sapiens) (UniProt P04839). Briefly: compounds shifting NOX2 Amplex Red fluorescence – cell-based, HEK293-NOX2, PMA-stimulated, NOX inhibitor project, primary screen (AID 1159). Further: test concentration not given here. To be noted: 45 min, higher = more signal, called active from +8 up or from −8 down.
Sequence of NADPH oxidase 2 (Homo sapiens) (P04839 whole entry, looked up): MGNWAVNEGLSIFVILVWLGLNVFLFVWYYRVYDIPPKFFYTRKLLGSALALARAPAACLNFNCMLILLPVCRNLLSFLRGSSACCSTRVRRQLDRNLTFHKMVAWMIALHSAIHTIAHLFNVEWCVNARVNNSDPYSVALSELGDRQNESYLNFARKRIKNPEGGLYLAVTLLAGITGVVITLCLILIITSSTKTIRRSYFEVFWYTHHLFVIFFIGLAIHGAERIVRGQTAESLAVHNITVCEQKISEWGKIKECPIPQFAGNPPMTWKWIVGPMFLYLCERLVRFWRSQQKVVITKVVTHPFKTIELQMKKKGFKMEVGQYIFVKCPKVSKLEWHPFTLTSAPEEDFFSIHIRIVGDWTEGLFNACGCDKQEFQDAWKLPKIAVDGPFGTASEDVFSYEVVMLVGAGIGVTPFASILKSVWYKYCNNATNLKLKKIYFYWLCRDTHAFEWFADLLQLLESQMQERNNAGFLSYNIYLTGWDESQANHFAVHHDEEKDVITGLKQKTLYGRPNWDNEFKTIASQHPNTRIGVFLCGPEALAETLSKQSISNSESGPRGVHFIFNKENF
Assay [9] addresses NADPH oxidase 4 (Homo sapiens) (UniProt Q9NPH5). The assay is described as follows: compounds shifting NOX4 Amplex Red fluorescence – cell-based, HEK293-NOX4, tetracycline-induced, NOX inhibitor project, primary screen (AID 1160). To be noted: HEK293-NOX4, Amplex Red H2O2 fluorescence, 45 min; higher = more signal, called active from +8 up or from −8 down.
Assay [10] deals with NADPH oxidase 5 (Homo sapiens) (UniProt Q96PH1). Briefly: compounds shifting NOX5 Amplex Red fluorescence – cell-based, HEK293-NOX5, NOX inhibitor project, primary screen (AID 1161). To be noted: HEK293-NOX5, ionomycin, 45 min, higher = more signal.
Sequence of NADPH oxidase 5 (Homo sapiens) (Q96PH1 whole entry, looked up): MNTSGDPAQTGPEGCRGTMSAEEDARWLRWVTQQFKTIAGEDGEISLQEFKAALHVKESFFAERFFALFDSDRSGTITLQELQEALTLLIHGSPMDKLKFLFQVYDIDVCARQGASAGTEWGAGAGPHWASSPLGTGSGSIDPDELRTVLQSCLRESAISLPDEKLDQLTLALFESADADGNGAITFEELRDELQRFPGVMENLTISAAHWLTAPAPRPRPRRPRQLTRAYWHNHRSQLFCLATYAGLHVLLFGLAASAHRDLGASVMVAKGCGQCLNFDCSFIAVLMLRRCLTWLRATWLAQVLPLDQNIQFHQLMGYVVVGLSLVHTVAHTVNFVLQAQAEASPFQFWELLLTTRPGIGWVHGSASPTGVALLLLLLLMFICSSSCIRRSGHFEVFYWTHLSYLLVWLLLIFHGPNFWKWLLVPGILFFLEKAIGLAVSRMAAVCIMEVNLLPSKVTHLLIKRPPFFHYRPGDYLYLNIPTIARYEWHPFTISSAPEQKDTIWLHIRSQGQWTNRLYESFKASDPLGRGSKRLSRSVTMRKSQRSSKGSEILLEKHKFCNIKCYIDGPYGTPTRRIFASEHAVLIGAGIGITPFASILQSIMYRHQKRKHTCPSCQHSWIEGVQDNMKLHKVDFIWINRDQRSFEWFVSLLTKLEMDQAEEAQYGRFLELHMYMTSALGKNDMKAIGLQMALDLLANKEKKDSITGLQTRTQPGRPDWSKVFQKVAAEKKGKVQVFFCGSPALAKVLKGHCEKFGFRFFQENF
Assay [11] in a line: compound effects on lung adenocarcinoma cell viability – A549, calcein-AM fluorescence, 48 h, basal, profiling panel (AID 1162). Further: test concentration not given here. The following applies: higher = more signal.
Assay [12] can be described thus: compound effects on differentiated 3T3-L1 adipocyte viability – cell-based, 3T3-L1 adipocytes, calcein-AM fluorescence, 48 h, basal, profiling panel (AID 1163). Further: test concentration not given here. To be noted: 3T3-L1 adipocytes viability, higher = more signal.
A short description of assay [13]: compound effects on hepatocellular carcinoma cell viability – HepG2, calcein-AM fluorescence, 48 h, basal, profiling panel (AID 1164). Further: test concentration not given here. To be noted: higher = more signal.
Assay [14] in a line: compound effects on multiple myeloma cell viability – MM1S, calcein-AM fluorescence, 48 h, basal, profiling panel (AID 1165).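 Further: viability of MM1S multiple myeloma cells under basal unstimulated conditions; test concentration not given here.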 The following applies: higher = more signal.
A short description of assay [15]: calcein-AM signal in unstimulated myeloma cells – cell-based, calcein-AM fluorescence, 48 h, PK04 Diversity Set, profiling panel (AID 1166).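 Further: cells grown under basal conditions without added stimulus; test concentration not given here.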 To be noted: RPMI8226 myeloma viability, higher = more signal.
Assay [16] can be described thus: JC-1 mitochondrial signal, unstimulated HepG2 cells – cell-based, JC-1 fluorescence, 24 h, 100 nL compound, profiling panel (AID 1167). Further: test concentration not given here. To be noted: HepG2 mitochondrial potential, higher = more signal.
Assay [17] is described as follows: JC-1 mitochondrial signal, unstimulated adipocytes – cell-based, JC-1 fluorescence, 3T3-L1 adipocytes, 24 h, 100 nL compound, profiling panel (AID 1168). Further: test concentration not given here. The following applies: JC-1 mitochondrial fluorescence, higher = more signal, called active from +8 up or from −8 down.
A short description of assay [18]: JC-1 mitochondrial signal, unstimulated myeloma cells – cell-based, JC-1 fluorescence, RPMI8226, 24 h, 100 nL compound, profiling panel (AID 1169). Further: test concentration not given here. The following applies: JC-1 mitochondrial potential fluorescence, higher = more signal.
A short description of assay [19]: JC-1 mitochondrial signal, unstimulated MM1S myeloma – cell-based, JC-1 fluorescence, 24 h, 100 nL compound, profiling panel (AID 1170). Further: test concentration not given here. The following applies: MM1S mitochondrial potential, higher = more signal.
Assay [20] is described as follows: resazurin metabolic signal in A549 cells – cell-based, resazurin fluorescence, 24 h, PK04 Diversity Set, profiling panel (AID 1171). Further: test concentration not given here. To be noted: A549 viability, higher = more signal, called active from +8 up or from −8 down.

Z-score and composite z-score data for four compounds are collected here from PubChem BioAssay.

Structures are written as SMILES. Activity calls are given as the source filed them.

Sequence of NADPH oxidase 4 (Homo sapiens) (Q9NPH5 whole entry, looked up): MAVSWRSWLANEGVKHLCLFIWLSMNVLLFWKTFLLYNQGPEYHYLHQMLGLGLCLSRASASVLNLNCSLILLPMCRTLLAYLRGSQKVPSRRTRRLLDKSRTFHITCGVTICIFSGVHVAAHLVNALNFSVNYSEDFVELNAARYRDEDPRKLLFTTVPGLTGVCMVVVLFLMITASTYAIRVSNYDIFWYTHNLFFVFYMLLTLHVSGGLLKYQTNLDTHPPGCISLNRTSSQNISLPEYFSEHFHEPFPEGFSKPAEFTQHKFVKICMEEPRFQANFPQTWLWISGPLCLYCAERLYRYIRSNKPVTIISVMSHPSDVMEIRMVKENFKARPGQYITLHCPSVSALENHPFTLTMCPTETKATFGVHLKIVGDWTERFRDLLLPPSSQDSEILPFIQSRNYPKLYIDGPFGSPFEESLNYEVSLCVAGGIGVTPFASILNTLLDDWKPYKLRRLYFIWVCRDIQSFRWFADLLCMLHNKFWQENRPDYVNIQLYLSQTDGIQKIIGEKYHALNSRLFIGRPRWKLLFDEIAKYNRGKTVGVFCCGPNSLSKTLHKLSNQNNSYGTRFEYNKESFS

`CC(=O)n1cc(C(O)C2C=CC3C(=O)NC(=O)C3N2Nc2ccccn2)c2ccccc21` (stereo not given): the z-score in [1] is -0.734 (inactive); in [3] it was 0.625 (inactive); in assay [4] it was 0.827 (inactive); in assay [5] it was -0.313 (inactive); in assay [6], 0.679 (inactive); in assay [7] it was -0.612. Also, the z-score is -1.68 (inactive) in assay [8]; -2.41 (inactive) in [9]; -1.58 in assay [10]; -0.407 in assay [11]; -1.52 in assay [12]; -0.252 in assay [13]. Besides, the z-score was 0.0238 in assay [14]; 0.102 in assay [15]; -0.743 in [16]; -0.424 (inactive) in assay [17]; 0.634 in assay [18]; -0.0433 in assay [19]. For the same compound, in [20], the z-score was -1.02 (inactive). Moreover, in [2], the composite z-score was -0.101.
In the case of `C=CC[C@@]1(C(=O)N2CCCCC2)N=C(c2ccc(OCCCO)cc2)O[C@@H]1c1ccccc1N=[N+]=[N-]`, the z-score in [1] is 0.432 (inactive); in assay [3], 31.2 (active); in assay [4] it was 27.2 (active); in assay [5], 1.27 (inactive); in assay [6] it was 6.5 (inactive); in assay [7], 0.995. The z-score was -1.67 (inactive) in assay [8]; 0.378 (inactive) in [9]; -1.88 in assay [10]; -0.637 in assay [11]; 2.03 in [12]; -0.441 in [13]. Also, the z-score in [14] is -1.23; in assay [15], -2.71; in [16], 1.02; in assay [17], 1.21 (inactive); in [18], -0.982; in assay [19] it was -1.66. Further, the z-score in assay [20] is -1.5 (inactive). For the same compound, the composite z-score in [2] stood at 0.407.
For `CN(C)CCCCCCNC(=O)[C@@H]1C[C@@H]2C(=O)N[C@@H](CCCC[N+](C)(C)C)C(=O)N2[C@@H]1c1ccc(O)cc1`, the z-score in assay [1] was -0.3 (inactive); in assay [3], 1.59 (inactive); in assay [4], -0.375 (inactive); in assay [5] it was -0.604 (inactive); in assay [6], 0.0077 (inactive); in [7] it was -0.607. Also, the z-score in assay [8] is -1.47 (inactive); in assay [9] it was -0.773 (inactive); in assay [10], -1.4; in assay [11] it was -0.974; in assay [12], 0.334; in [13], -0.646. Moreover, the z-score in assay [14] was -1.51; in assay [15], 0.131; in assay [16], -0.108; in assay [17] it was -0.302 (inactive); in assay [18], 0.185; in assay [19], -0.313. Moreover, in assay [20], the z-score is -0.994 (inactive). This compound also gave a composite z-score in [2] of -0.612.
On to `COCCOC(=O)N1C(=O)[C@@]2(c3cc(C#CC4(O)CCCCCC4)ccc31)[C@H](c1ccccc1OCCO)N1[C@H](c3ccccc3)[C@H](c3ccccc3)OC(=O)[C@H]1[C@@H]2C(=O)N1CCc2cc(OC)c(OC)cc2C1`, for which the z-score in [1] was 0.109 (inactive); in assay [3] it was 2.53 (inactive); in assay [4], 0.888 (inactive); in assay [5], 0.467 (inactive); in [6], 0.773 (inactive); in assay [7], 0.495. Also, the z-score in assay [8] is 1.25 (inactive); in assay [9], 0.534 (inactive); in assay [10], 1.82; in assay [11], -0.329; in [12] it was 0.346; in assay [13] it was -0.011. Besides, the z-score in assay [14] is -0.889; in assay [15] it was -1.76; in [16], -0.0229; in assay [17] it was 0.0348 (inactive); in assay [18], -0.686; in [19], -1.14. In addition, in [20], the z-score is 0.512 (inactive). In [2], this compound displayed a composite z-score of 0.379.
